Rows were chosen to be rich in hits. Some 1.5% of all compounds tested hit in one or more screens of this group.
WRN helicase inh-1 – blocks human WRN helicase; 0.46% of 360,000 active; AID 651768; WRN helicase unwinding, fluorescent forked duplex, kinetic; Potency, µM (highest dose often 114 µM), for inactives: at the highest dose activity change, negative = inhibition, hits mostly inhibitors; Q14191; also: potency is read from the fitted curve at half-maximal effect; % is scaled to controls: 0 for no effect and ±100 for the full control effect; nearly all actives have a fitted effect of over 55% in size
Target sequence (Q14191 whole entry, looked up): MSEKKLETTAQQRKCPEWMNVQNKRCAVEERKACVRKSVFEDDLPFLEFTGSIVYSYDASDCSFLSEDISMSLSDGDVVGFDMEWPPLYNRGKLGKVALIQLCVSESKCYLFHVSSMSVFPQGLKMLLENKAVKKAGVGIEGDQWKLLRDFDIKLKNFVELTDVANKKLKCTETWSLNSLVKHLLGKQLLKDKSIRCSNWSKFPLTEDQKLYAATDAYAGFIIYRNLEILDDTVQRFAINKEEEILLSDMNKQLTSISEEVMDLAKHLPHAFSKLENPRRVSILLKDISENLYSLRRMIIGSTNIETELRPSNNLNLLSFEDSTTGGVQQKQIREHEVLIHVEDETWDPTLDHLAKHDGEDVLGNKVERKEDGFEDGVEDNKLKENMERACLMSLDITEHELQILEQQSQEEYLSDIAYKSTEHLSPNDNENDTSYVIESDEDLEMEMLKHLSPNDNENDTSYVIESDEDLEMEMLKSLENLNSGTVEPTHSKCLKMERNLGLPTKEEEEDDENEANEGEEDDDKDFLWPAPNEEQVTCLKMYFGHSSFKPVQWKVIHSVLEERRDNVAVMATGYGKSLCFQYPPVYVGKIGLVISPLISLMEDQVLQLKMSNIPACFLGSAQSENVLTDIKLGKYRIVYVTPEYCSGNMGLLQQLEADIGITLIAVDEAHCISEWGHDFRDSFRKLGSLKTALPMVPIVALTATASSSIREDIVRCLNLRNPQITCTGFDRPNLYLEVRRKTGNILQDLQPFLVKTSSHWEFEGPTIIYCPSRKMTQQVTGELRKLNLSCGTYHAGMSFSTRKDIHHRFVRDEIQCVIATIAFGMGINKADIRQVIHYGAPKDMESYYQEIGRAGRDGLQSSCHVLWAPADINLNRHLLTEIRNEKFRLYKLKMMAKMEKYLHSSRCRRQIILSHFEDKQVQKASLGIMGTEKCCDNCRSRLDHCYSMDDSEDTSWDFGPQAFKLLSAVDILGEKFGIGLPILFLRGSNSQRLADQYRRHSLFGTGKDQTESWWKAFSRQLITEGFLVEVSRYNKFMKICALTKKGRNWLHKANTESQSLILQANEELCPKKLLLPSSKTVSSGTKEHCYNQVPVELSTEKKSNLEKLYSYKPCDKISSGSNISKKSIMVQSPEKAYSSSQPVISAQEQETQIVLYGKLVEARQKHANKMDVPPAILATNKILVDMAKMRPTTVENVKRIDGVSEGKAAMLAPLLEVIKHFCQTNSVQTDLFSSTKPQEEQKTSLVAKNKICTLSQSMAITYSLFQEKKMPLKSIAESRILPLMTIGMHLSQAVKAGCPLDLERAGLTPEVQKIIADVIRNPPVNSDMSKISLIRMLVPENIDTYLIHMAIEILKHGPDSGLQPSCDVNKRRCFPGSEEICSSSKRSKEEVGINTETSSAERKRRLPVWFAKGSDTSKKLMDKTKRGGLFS
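Kinetic fluorescence helicase assay: unwinding of a quenched forked DNA duplex (100 nM final) with 2 mM ATP final raises red fluorescence (525/598 nm). Compounds sat 15 min at room temperature with 20 nM WRN beforehand.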
BLM helicase inh-1 – inhibitors of human Bloom syndrome helicase BLM; 0.2% of 350,000 active; AID 2528; Potency, µM (highest dose often 56.1 µM), for the others: at the top dose activity change, negative = inhibition, most hits filed as inhibitors; recombinant BLM DNA unwinding, fluorescence dequenching;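 also: potency is read from the fitted curve at half-maximal effect; plate controls were vehicle for no effect and no enzyme for full effect; nearly all actives have a fitted effect of over 35% in size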
FEN1 inh-1 – blocks human flap endonuclease 1; P39748; Recombinant FEN1 flap cleavage, fluorescence, 15 min; Potency, µM (top dose mostly 114 µM), inactives show at the top dose activity change, negative = inhibition, actives largely listed as inhibitors; 0.35% of 390,000 active; AID 588795; also: potency is read from the fitted curve at half-maximal effect; % is scaled to controls: 0 for no effect and ±100 for the full control effect; nearly all actives have a fitted effect of over 65% in size
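With each library titrated from low to high concentration, compounds met 10 nM FEN1 for 15 min at room temperature before 50 nM substrate was added; readings at 0 and 15 min fed four-parameter Hill curve fits.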
PI5P4Ka inh – PI5P4K alpha (human) kinase inhibition; AID 652105; 1.2% of 330,000 active; PI5P4Kalpha enzyme, ADP-Glo luminescence, 60 min; stronger effect = lower value; max response, %; P48426; active = max response of -50% or lower; inconclusive = between -30% and -50%; inactive = -30% or higher; also: value at the top dose of about 77 µM; % is scaled to controls: 0 for no effect and ±100 for the full control effect
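ADP-Glo luminescence end-point read after a 60 min room-temperature kinase reaction of PI5P4Kalpha plus substrate, initiated with ATP at 5 microM final. Buffer: 0.038 M HEPES pH 7.4, EGTA, 0.1% CHAPS, 5% DMSO.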
APE1 inh – blocks human APE1 abasic DNA cleavage; 0.35% of 350,000 active; recombinant APE1, TAMRA/BHQ-2 abasic DNA cleavage fluorescence; AID 2517; Potency, µM (top dose mostly 65.8 µM), inactives show top-dose activity change, negative = inhibition, hits mostly inhibitors;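 also: potency is read from the fitted curve at half-maximal effect; plate controls were vehicle for no effect and reference inhibitor for full effect; nearly all actives have a fitted effect of over 55% in size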
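Endonuclease cleavage of a quenched abasic-site DNA duplex (50 nM) by APE1 (0.75 nM) was tracked by TAMRA dequenching. Compounds were preincubated with enzyme 15 min at room temperature; data normalized to buffer-only and DMSO wells plus NSC13755 control.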
RECQ1 inh – RECQ1 (human) helicase inhibition | RECQ1 DNA unwinding, red fluorescence kinetic read | 0.54% of 240,000 active | Potency, µM (titrated, usually from 57.3 µM), for the others: at the top dose activity, negative = inhibition, usual class: inhibitors | AID 2549 | P46063;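 also: potency is read from the fitted curve at half-maximal effect; plate controls were vehicle for no effect and no enzyme for full effect; nearly all actives have a fitted effect of over 30% in size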
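RECQ1T1 50 nM; forked duplex (20 bp + 30-nt ss tails) 200 nM, ATP 2 mM final; pH 8.0, 2 mM MgCl2, 2.5 ug/ml poly(dI-dC); 15 min compound preincubation; discontinuous kinetic read over 2 h at RT.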
FEN1 inh-2 – FEN1 inhibition, cherry-pick retest | shares compounds with FEN1 inh-1 | Potency, µM, actives largely listed as inhibitors | 79% of 880 active | AID 720498 | FEN1 flap cleavage, TAMRA/BHQ2 fluorogenic DNA substrate; also: potency is read from the fitted curve at half-maximal effect; nearly all actives have a fitted effect of over 60% in size
WRN helicase inh-2 – confirmation of human WRN helicase inhibitors; shares compounds with WRN helicase inh-1; WRN helicase DNA unwinding, fluorescence kinetic; Potency, µM (doses to about 57.1 µM), for the others: at the highest dose activity, negative = inhibition, hits mostly inhibitors; 63% of 610 active; AID 720497; also: potency is read from the fitted curve at half-maximal effect; nearly all actives have a fitted effect of over 65% in size
TO DNA binding – counter-screen for WRN helicase inhibitors: DNA binding | shares compounds with WRN helicase inh-1 | thiazole orange DNA binding displacement, fluorescence | Potency, µM (titrated, usually from 57.1 µM), without a hit: at the highest dose activity change, negative = inhibition, hits mostly inhibitors | 10% of 610 active | AID 720499;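 also: drop in dye fluorescence marks compound binding to DNA; potency is read from the fitted curve at half-maximal effect; % is scaled to controls: 0 for no effect and ±100 for the full control effect; nearly all actives have a fitted effect of over 60% in size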
BLM helicase inh-2 – BLM helicase inhibition, WRN selectivity check; Potency, µM (doses to about 57.1 µM), for inactives: at the highest dose activity change, negative = inhibition, usual class: inhibitors; shares compounds with WRN helicase inh-1; AID 720503; 60% of 610 active; Recombinant BLM helicase DNA unwinding, red fluorescence; also: potency is read from the fitted curve at half-maximal effect; nearly all actives have a fitted effect of over 60% in size
ADP-Glo counter – interferes with ADP-Glo detection without enzyme present | shares compounds with PI5P4Ka inh | ADP-Glo detection counter-screen, luciferase luminescence, no enzyme | Potency, µM (doses to about 76.9 µM), for the others: at the highest dose activity change, negative = inhibition, actives largely listed as inhibitors | 1,100 tested, under 10 active
Starred values were filed as active, the others as inactive; i = inactive; u = inconclusive; x = no result shown; [ ] = dose if it differs, or a comment. Unless noted, calls follow the shape of the dose curve; as a rule, active = well fitted curve in the direction sought with a large enough effect; inconclusive = small, poorly fitted or top-dose-only effect, or another doubt; inactive = no such curve, though single readings can be large; an effect the other way counts as inactive or inconclusive.

SMILES	WRN helicase inh-1	BLM helicase inh-1	FEN1 inh-1	PI5P4Ka inh	APE1 inh	RECQ1 inh	WRN helicase inh-2	TO DNA binding	BLM helicase inh-2	others
C=CCN1C(=O)/C(=C/c2cccs2)C(=O)NC1=S	0.474µM*	0.0%	-7.8%	-85.7*	2.7%	-14.6%	-17.2%	1.6%	u
CN1C(=O)C(=Cc2ccccc2OCc2ccccc2Cl)C(=O)N(C)C1=O	u	4.4%	-6.0%	-29.8	-4.6%	-0.4%	x	x	x
CC(C)N1C(=O)/C(=C/C=C/c2ccco2)C(=O)N(Cc2ccco2)C1=O	35.5µM*	u	56.2µM*	-68.5*	u	10µM*	17.1µM*	-2.4%	8.57µM*
ClCBr	x	x	x	x	12.1%	-2.6%	x	x	x
COc1ccc(C(=O)N2CCC3(CC2)OCCO3)cc1	-3.2%	1.4%	12.9%	0.8	9.2%	x	x	x	x
Cc1ccc(N2C(=O)NC(=O)/C(=C\c3ccc([N+](=O)[O-])o3)C2=O)cc1	x	-5.0%	x	x	u	u	x	x	x
COc1ccc(C(c2nnnn2-c2ccc3c(c2)OCCO3)N2CCC(n3c(=O)[nH]c4ccccc43)CC2)cc1 (configuration not stated)	-5.2%	x	x	-2.6	x	x	x	x	x	ADP-Glo counter=4.2%
O=C1NC(=O)N(CCc2ccc(F)cc2)C(=O)/C1=C/c1ccco1	35.5µM*	-20.4%	u	-75.3*	10µM*	28.2µM*	x	x	x	FEN1 inh-2=75.7*
COC(=O)C1=C(c2ccc(F)cc2F)C[C@@H]2CC[C@H]1N2C(=O)NC1Cc2ccccc2C1	-4.0%	x	-16.3%	-84.4*	4.7%	x	x	x	x	ADP-Glo counter=-1.7%
C[C@@H]1CO1	x	-3.7%	x	x	0.5%	-7.3%	x	x	x
O=[N+]([O-])c1cc(S(=O)(=O)c2ccc(O)c([N+](=O)[O-])c2)ccc1O	u	39.6%	u	-64.2*	u	-15.1%	19.2µM*	-9.7%	u
N#CC(Cl)Cl	x	x	x	x	3.3%	-2.4%	x	x	x
c1cc[n+]2c(c1)-c1cccc[n+]1CC2	x	5.3%	x	x	20.1%	1.6%	x	x	x
O=C1NC(=S)N(c2ccccc2)C(=O)/C1=C/c1ccco1	0.947µM*	22.4µM*	8.91µM*	-86.7*	16.8µM*	x	0.961µM*	10.8µM*	0.192µM*	FEN1 inh-2=16.9*
Cc1cc(/C=C2\C(=O)NC(=O)N(c3ccc(Br)cc3)C2=O)c(C)n1-c1cc(C(=O)O)cc(C(=O)O)c1	22.4µM*	5.8%	u	-77.4*	-32.4%	x	24.1µM*	-0.3%	-16.9%	FEN1 inh-2=u
COc1cc2c(cc1OC)-c1c3c(cc4c1[C@@H](C2)N(C)CC4)OCO3	u	0.3%	2.51µM*	-2.6	-7.8%	-25.0%	x	x	x	FEN1 inh-2=33.8*
NNC(N)=S	x	x	x	x	-1.5%	-5.2%	x	x	x
CCN1C(=O)C(=C/C=C/c2ccco2)C(=O)N(CC)C1=S	28.2µM*	11.1%	22.4µM*	-97.3*	u	-22.2%	21.5µM*	98.4%	19.2µM*
CCCCCCC(=O)OC1CC(C)(C)NC(C)(C)C1	x	-0.9%	x	x	-1.7%	-11.6%	x	x	x
CC(C)CS(=O)(=O)C1=NN2C(=N)/C(=C\c3ccc(OC(=O)c4ccco4)cc3)C(=O)N=C2S1	u	-8.4%	-8.8%	-84.0*	-40.0%	x	x	x	x	FEN1 inh-2=u
CCCOC(=O)Nc1ccc([As](=O)(O)O)cc1NC(=O)OCCC	6.2%	-3.7%	15.2%	-1.3	3.1%	0.9%	x	x	x
CCOC(=O)Nc1ccc(NCc2ccc(F)cc2)nc1N	-0.9%[11.6 µM]	x	u	-50.2*	u	-4.7%	x	x	x	ADP-Glo counter=-4.9%
CN(C)[C@@H]1C(=O)C(C(N)=O)=C(O)[C@@]2(O)C(=O)C3=C(O)c4c(O)ccc(Cl)c4[C@@](C)(O)[C@H]3C[C@@H]12	-3.0%	-5.8%	u	-19.3	45.4%	x	x	x	x
Cc1cc(C=C(C#N)C#N)ccc1N1CCCC1	-24.2%[57.1 µM]	-13.7%	u	1.5	1.4%	i	x	x	x	FEN1 inh-2=75.7*
